# Measured values taken from PubChem BioAssay (NCATS).
# Records with an inconclusive call do not appear. Activity calls are given as the source filed them. Unless noted, calls follow the shape of the full dose curve.
# Assays:
# [1] = target: Lysosomal acid glucosylceramidase (Homo sapiens) (UniProt P04062); assay: Glucocerebrosidase-p2 (AID 348; in the data active = potency below about 10 µM; also: potency is read from the fitted curve at half-maximal effect); settings: purified GBA, blue fluorogenic substrate, 40 min
# Chain of Lysosomal acid glucosylceramidase (Homo sapiens) (P04062 whole entry, looked up): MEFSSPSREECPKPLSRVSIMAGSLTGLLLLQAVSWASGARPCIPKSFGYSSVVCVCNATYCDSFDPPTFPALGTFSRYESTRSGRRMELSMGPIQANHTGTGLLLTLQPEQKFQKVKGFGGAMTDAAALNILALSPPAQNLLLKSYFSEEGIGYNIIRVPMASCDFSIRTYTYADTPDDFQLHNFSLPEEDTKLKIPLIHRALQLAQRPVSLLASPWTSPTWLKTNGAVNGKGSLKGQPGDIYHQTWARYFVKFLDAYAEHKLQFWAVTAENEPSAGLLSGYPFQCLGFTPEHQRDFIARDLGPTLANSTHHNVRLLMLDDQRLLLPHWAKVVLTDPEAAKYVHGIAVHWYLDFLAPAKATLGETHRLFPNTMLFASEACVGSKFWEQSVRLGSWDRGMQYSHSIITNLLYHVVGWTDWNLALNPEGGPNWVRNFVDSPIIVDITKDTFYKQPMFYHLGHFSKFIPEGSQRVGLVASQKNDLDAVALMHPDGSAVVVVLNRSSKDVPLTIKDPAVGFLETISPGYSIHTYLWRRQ
# In short: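 Normal human glucocerebrosidase (0.2 nM) with blue fluorogenic substrate (80 uM final) in citrate/phosphate pH 5.9 with 10mM sodium taurocholate, 0.01% tween-20; 40 min RT, NaOH/glycine stop; fluorescence Ex 365/Em 440; AC50 from a titration from 0.6 nM upwards.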
# [2] = AP1 Signaling Pathway (AID 357; active = well fitted curve in either direction with a large enough effect, not every such curve was filed as active;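 also: ME-180 reporter cells stimulated with EGF at its EC50 level; % is scaled to controls: 0 for no effect and ±100 for the full control effect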); settings: ME-180 AP-1-bla reporter, EGF-induced, beta-lactamase ratio, 5 h; at 7.69 µM (top of the series) unless noted
# In short: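 First, ME-180 AP-1-bla cells were cultured overnight at 37 °C in low-serum Opti-MEM. Next, titrated compounds with EC50 EGF were incubated 5 hours. Finally, CCF4 was added for 2.5 hours and the 460/530 nm ratio recorded.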
# [3] = target: Cytochrome P450 1A2 (Homo sapiens) (UniProt P05177); assay: p450-cyp1a2 (AID 410); settings: recombinant CYP1A2, luciferin-ME demethylation, luminescence; series mostly up to 57 µM; also: potency is read from the fitted curve at half-maximal effect;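 as to activity change, negative = inhibition: -100% = full effect of reference inhibitor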
# Chain of Cytochrome P450 1A2 (Homo sapiens) (P05177 whole entry, looked up): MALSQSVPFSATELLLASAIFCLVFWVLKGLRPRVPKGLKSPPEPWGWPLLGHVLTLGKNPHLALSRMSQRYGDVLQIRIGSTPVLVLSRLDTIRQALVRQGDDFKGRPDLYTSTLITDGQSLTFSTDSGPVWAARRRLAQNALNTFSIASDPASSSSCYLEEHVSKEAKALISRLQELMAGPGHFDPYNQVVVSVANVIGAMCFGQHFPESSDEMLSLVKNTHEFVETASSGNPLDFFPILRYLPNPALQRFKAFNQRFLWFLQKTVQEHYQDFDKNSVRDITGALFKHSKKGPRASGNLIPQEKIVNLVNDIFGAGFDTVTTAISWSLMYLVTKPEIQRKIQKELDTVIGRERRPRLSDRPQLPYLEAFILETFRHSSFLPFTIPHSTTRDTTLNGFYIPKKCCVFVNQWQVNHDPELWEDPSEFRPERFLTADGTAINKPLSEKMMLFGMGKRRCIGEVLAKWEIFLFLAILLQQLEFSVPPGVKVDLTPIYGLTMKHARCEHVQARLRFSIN
# In short: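 O-Demethylation of luciferin 6' methyl ether by human CYP1A2 is monitored as luciferase luminescence. Substrate sits at Km (100uM); enzyme is 20nM. Values are scaled to 57 uM furafylline as maximal inhibition.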
# [4] = Stat Signaling Pathway (AID 446; active = well fitted curve in either direction with a large enough effect, not every such curve was filed as active;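 also: ME-180 cervical cancer cells given 40 pM IL-6 alongside compound; SIE-controlled beta-lactamase reporter measured as 460/530 nm FRET emission ratio; % is scaled to controls: 0 for no effect and ±100 for the full control effect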); settings: ME-180 SIE beta-lactamase reporter, IL-6 stimulated, 5 h; at 7.69 µM (top of the series) unless noted
# In short: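 Emission at 460 and 530 nm (excitation 405 nm) reports SIE-controlled beta-lactamase in ME-180 cells. Cells received compound with 40 pM IL-6 for 5 hrs at 37 C; data scaled between 300 pM IL-6 and 125 nM JAK-inhibitor controls.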
# [5] = target: Glucocorticoid receptor (Homo sapiens) (UniProt P04150); assay: GR-EFC Redistribution (AID 451); settings: CHO-K1 GR-EFC translocation, beta-gal luminescence, 2 h; also: potency is read from the fitted curve at half-maximal effect
# Chain of Glucocorticoid receptor (Homo sapiens) (P04150 whole entry, looked up, the tested form may be a part): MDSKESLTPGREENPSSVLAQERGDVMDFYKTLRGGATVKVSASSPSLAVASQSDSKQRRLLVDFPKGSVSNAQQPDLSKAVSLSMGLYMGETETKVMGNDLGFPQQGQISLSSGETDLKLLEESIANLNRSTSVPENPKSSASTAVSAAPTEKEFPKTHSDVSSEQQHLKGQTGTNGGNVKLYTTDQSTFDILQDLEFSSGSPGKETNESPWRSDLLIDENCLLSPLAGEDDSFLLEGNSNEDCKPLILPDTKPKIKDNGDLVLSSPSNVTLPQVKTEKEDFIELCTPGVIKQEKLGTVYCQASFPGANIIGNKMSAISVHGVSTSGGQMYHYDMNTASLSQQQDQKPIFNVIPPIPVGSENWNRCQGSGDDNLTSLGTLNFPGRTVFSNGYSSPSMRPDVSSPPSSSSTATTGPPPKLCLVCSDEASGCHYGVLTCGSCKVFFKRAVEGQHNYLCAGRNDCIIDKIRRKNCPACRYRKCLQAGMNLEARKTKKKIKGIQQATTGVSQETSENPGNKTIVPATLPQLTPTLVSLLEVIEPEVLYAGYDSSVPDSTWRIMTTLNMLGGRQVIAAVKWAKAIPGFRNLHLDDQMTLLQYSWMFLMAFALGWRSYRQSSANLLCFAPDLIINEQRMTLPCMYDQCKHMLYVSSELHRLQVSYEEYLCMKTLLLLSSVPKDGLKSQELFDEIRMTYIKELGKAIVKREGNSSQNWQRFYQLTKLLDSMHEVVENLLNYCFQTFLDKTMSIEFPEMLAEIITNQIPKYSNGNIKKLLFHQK
# In short: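 CHO-K1 cells expressing nuclear EA and GR-ED fragments of b-gal; compounds titrated up to 46 uM final, 2 h at 37 C. GR nuclear translocation read as complemented b-gal luminescence after 1 h RT detection.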
# [6] = target: 3',5'-cyclic-AMP phosphodiesterase 4B (Homo sapiens) (UniProt Q07343); assay: qHTS Assay for Inhibitors of PDE-IV (AID 607; active = well fitted activation curve with a large enough effect in the main read-out, with a control signal flat, not every such curve was filed as active; also: % of control where 0% means no effect); settings: HEK293 ACTOne CNG channel cells, membrane potential fluorescence; series mostly up to 22.9 µM
# Chain of 3',5'-cyclic-AMP phosphodiesterase 4B (Homo sapiens) (Q07343 whole entry, looked up): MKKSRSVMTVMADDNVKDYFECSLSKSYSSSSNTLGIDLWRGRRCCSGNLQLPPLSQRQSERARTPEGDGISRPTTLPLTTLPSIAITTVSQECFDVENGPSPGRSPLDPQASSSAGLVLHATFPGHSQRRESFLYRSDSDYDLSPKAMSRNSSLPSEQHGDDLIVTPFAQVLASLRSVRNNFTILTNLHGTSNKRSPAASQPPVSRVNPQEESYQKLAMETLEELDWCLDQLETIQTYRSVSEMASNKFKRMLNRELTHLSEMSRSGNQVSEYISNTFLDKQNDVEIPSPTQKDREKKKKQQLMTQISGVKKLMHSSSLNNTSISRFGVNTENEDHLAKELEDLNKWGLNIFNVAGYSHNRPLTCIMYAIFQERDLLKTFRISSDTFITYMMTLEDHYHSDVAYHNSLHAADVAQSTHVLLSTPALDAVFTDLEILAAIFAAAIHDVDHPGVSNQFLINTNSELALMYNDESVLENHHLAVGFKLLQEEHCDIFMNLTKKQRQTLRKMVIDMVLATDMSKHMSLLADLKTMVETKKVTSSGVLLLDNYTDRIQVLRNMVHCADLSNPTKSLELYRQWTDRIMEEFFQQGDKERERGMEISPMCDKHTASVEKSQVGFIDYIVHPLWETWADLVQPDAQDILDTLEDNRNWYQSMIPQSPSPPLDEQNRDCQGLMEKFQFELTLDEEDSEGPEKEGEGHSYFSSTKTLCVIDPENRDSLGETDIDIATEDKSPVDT
# In short: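 The readout is membrane depolarisation from a cAMP-sensing CNG channel, detected with a potential dye at ex 535/em 590. Cells were HEK293-derived (endogenous PDE-IV) at 1000 cells/well, titrated up to 22.9 uM final.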
# [7] = qHTS Assay for Lipid Storage Modulators (AID 1519); settings: Drosophila S3 cells, BODIPY lipid droplet/cell ratio, laser cytometry, cells loaded with oleic acid; for activity change, negative = inhibition: at 57.5 µM (top of the series)
# In short: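 Cells seeded at 5,000 per well were treated with compounds over a concentration series and loaded with oleic acid (400 uM, as added). Lipid droplet fluorescence (488 nm excitation, 500-530 nm channel) was read by laser-scanning cytometry and normalized to 20 uM Triacsin C.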
# [8] = Primary qHTS for small molecule stabilizers of the endoplasmic reticulum resident proteome: Secreted ER Calcium Modulated Protein (SERCaMP) assay (AID 1508630; active = well fitted curve in the direction sought with a large enough effect; an effect the other way counts as inactive or inconclusive; also: % is scaled to controls: 0 for no effect and ±100 for the full control effect); settings: SH-SY5Y GLuc-SERCaMP (Gaussia luciferase released on ER calcium loss) secretion, thapsigargin, luminescence; series mostly up to 38.4 µM
# In short: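 The SH-SY5Y reporter protocol was run at 3 concentrations up to 38.3 uM (primary) or 11 concentrations (follow-up): 16 h compound, 100 nM thapsigargin for 4 h, then extracellular luciferase luminescence.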
# [9] = target: Mitogen-activated protein kinase 10 (Mus musculus) (UniProt Q61831); assay: JNK3 AlphaScreen Assay (AID 530; active = well fitted curve in either direction with a large enough effect, not every such curve was filed as active;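 also: kinase came from lysate of stimulated human HepG2 cells; signal reports phosphorylation of biotinylated GST-cJun 1-79 at Ser73 with 10 µM ATP; % is scaled to controls: 0 for no effect and ±100 for the full control effect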); settings: JNK3 lysate, c-Jun phosphorylation; series mostly up to 57.1 µM
# In short: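 Activity was read by AlphaScreen after JNK3-containing HepG2 lysate (cytokine pre-activated) phosphorylated biotinylated GST-cJun with 10 uM ATP at room temperature. Phospho-Ser73 cJun antibody with Protein-A acceptor beads provided detection.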
# [10] = qHTS Assay for Identification of Small Molecule Agonists for Hypoxia Response Element Signaling Pathway (AID 914; active = well fitted activation curve with a large enough effect in the signal ratio, with a control signal flat, not every such curve was filed as active; the % refers to the signal ratio; also: potency is read from the fitted curve at half-maximal effect; as to activation: % of control where 0% means no effect); settings: ME-180 (cervical carcinoma) HRE-bla reporter, beta-lactamase ratio, CoCl2, 17 h; activation: stronger effect = higher value
# In short: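 Cells were plated overnight, pin-dosed with compound in a titration series, co-stimulated with EC50 CoCl2 and incubated 17 hours at 37 degrees Celsius. CCF4 substrate was then loaded, and AC50 values came from the 460nm/530nm ratio.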
# [11] = target: Cytochrome P450 3A4 (Homo sapiens) (UniProt P08684); assay: qHTS Assay for Activators of Cytochrome P450 3A4 (AID 885; active = well fitted curve in the direction sought with a large enough effect; an effect the other way counts as inactive or inconclusive; also: nearly all actives have a fitted effect of over 65% in size); settings: recombinant CYP3A4, Luciferin-PPXE luminescence, 60 min; series mostly up to 57.1 µM
# Chain of Cytochrome P450 3A4 (Homo sapiens) (P08684 whole entry, looked up): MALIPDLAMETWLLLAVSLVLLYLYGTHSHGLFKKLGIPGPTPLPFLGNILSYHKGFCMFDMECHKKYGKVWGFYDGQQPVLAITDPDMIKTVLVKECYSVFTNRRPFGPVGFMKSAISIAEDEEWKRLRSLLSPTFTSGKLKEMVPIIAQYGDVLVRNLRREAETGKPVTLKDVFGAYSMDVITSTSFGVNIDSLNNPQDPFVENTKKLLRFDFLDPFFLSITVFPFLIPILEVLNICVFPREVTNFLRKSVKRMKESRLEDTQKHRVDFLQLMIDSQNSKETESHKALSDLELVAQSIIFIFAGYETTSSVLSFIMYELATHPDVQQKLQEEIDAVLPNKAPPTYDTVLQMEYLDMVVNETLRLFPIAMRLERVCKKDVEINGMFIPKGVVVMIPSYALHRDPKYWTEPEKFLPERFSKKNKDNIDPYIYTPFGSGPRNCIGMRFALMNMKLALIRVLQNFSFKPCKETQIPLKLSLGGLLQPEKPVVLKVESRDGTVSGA
# In short: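 Activators are scored by enhanced luminescence from CYP3A4 conversion of luciferin-PPXE (25uM, equal to KM) to luciferin, after 60 min at RT with an NADPH-regenerating system.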
# [12] = target: Cytochrome P450 2D6 (Homo sapiens) (UniProt P10635); assay: qHTS Assay for Inhibitors and Substrates of Cytochrome P450 2D6 (AID 891; active = well fitted curve in the direction sought with a large enough effect; an effect the other way counts as inactive or inconclusive; also: potency is read from the fitted curve at half-maximal effect; nearly all actives have a fitted effect of over 60% in size); settings: recombinant CYP2D6, luciferin-ME EGE luminescence; series mostly up to 57.1 µM
# Chain of Cytochrome P450 2D6 (Homo sapiens) (P10635 whole entry, looked up): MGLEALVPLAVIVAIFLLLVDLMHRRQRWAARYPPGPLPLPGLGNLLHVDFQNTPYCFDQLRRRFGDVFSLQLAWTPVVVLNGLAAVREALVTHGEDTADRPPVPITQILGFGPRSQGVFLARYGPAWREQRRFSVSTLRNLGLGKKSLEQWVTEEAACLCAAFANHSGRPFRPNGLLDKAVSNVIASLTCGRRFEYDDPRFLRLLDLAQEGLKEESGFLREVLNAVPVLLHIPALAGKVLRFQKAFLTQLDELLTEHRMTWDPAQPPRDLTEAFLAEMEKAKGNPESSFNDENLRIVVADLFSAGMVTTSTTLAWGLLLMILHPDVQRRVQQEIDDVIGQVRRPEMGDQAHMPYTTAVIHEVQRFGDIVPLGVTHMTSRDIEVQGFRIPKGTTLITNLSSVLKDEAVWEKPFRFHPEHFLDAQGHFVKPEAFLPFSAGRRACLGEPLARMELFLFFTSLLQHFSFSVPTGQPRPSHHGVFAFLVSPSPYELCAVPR
# In short: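 Luminescent read-out of luciferin formed by 5 nM human CYP2D6 demethylating 30 uM Luciferin-ME EGE (Km level) over 60 min at room temperature after NADPH regeneration addition. Data normalized to full inhibition by 1.43 uM quinidine.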
# [13] = target: Cytochrome P450 2C19 (Homo sapiens) (UniProt P33261); assay: qHTS Assay for Inhibitors and Substrates of Cytochrome P450 2C19 (AID 899; active = well fitted curve in the direction sought with a large enough effect; an effect the other way counts as inactive or inconclusive; also: potency is read from the fitted curve at half-maximal effect; nearly all actives have a fitted effect of over 60% in size); settings: recombinant CYP2C19, luciferin-H EGE luminescence; series mostly up to 57.1 µM
# Chain of Cytochrome P450 2C19 (Homo sapiens) (P33261 whole entry, looked up): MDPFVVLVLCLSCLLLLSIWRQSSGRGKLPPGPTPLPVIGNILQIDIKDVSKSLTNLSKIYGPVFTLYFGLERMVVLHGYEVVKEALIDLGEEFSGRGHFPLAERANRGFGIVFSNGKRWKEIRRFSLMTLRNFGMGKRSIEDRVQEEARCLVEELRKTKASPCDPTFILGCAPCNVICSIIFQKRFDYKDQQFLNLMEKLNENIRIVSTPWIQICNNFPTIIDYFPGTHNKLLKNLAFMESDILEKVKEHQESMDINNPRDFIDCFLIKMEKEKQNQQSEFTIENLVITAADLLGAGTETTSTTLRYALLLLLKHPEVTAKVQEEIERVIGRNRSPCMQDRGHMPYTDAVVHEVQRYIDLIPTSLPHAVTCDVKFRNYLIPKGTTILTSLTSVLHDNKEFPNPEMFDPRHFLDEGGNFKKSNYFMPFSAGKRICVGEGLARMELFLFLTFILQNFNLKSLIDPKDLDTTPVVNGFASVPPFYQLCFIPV
# In short: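 Signal comes from luciferase acting on luciferin released by CYP2C19-mediated hydroxylation of Luciferin-H EGE, 10uM (KM). Assay mix: 5nM enzyme, 50mM KPO4; 60 min at 37C with NADPH regeneration. Data normalized against 57uM ketoconazole.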
# [14] = target: Glucocorticoid receptor (Homo sapiens) (UniProt P04150); assay: GR-GFP Redistribution (AID 450;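 active = compounds whose dose series gives a full or clear partial fitted curve of increased nuclear translocation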; also: potency is read from the fitted curve at half-maximal effect); settings: U2OS GR-GFP nuclear translocation, laser cytometry, 2 h
# [15] = Confirmation and Secondary Assay for Modulators of Hemoglobin Beta Chain Splicing at IVS2 654 locus (AID 910; active = well fitted curve in the direction sought with a large enough effect; an effect the other way counts as inactive or inconclusive;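 also: HeLa cells stably carrying EGFP split by mutant beta-globin IVS2-654 intron; % of control where 0% means no effect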); settings: HeLa EGFP-654 splicing reporter, GFP fluorescence, 48 h; series mostly up to 38.3 µM
# In short: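 HeLa cells stably expressing EGFP interrupted by β-globin IVS2-654 intron, seeded overnight in Opti-MEM/2% FCS, then treated 2 days at 37 °C. Restored splicing read as total peak GFP intensity per well by laser scanning cytometry (488 nm excitation, 500–520 nm emission); 500 nM antisense PNA as control.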
# [16] = Confirmation and Secondary Assay for Modulators of Hemoglobin Beta Chain Splicing at IVS2 705 locus (AID 930; active = well fitted curve in the direction sought with a large enough effect; an effect the other way counts as inactive or inconclusive;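 also: HeLa cells stably expressing the EGFP-705 splicing reporter; GFP fluorescence per well restored by corrected splicing of the IVS2-705 intron in EGFP; % of control where 0% means no effect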); settings: HeLa EGFP-705 splicing reporter, GFP fluorescence, 48 h; series mostly up to 38.3 µM
# In short: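 Splice-correction reporter: EGFP cDNA split by beta-globin intron 2 bearing the 705 mutation, stably in HeLa. Compound incubation 2 days, 37C; fluorescent objects 5-250 µm summed per well.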
# [17] = measured here: cell count channel max response
# [18] = measured here: lipid channel max response
Structure (SMILES),Potency [1],"activity change, negative = inhibition [2]",Potency [3],"activity, negative = inhibition [4]",Potency [5],Potency [6],"activity change, negative = inhibition [7]","max response [7, 17]","max response [7, 18]",outcome [8],Potency [9],activation [10],Potency [11],Potency [12],Potency [13],Potency [14],Potency [15],Potency [10],outcome [16]
COCC(=O)N1CCC2(CC1)CCN(c1cccc(-c3ccccc3)c1)CC2,> 11.4 µM (inactive),-4.83% (inactive),5.01 µM (active),-8.32% (inactive),> 46 µM (inactive),inactive,-0.758% (inactive),-9.9%,-7.13%,inactive,–,–,–,–,–,–,–,–,–
O=C(c1ccco1)N1CCC2(CCN(Cc3nccs3)CC2)CC1,> 11.4 µM (inactive),5.22% (inactive),inactive,4.68% (inactive),> 46 µM (inactive),inactive,1% (inactive),8.57%,12.6%,inactive,inactive,-9.81% (inactive),–,–,–,–,–,–,–
CS(=O)(=O)N1CCC2(CCCN(C(c3ccccc3)c3ccccc3)C2)CC1,> 11.4 µM (inactive),-6.2% (inactive),inactive,12.1% (inactive),> 46 µM (inactive),inactive,2.84% (inactive),13.3%,16.2%,inactive,inactive,–,inactive,5.01 µM (active),–,–,–,–,–
N#Cc1cccc(NC(=O)N2CC3(CCN(C(=O)c4cc(C(F)(F)F)cc(C(F)(F)F)c4)CC3)C2)c1,> 11.4 µM (inactive),-13.9% (inactive),12.6 µM (active),-7.2% (inactive),> 46 µM (inactive),inactive,-0.946% (inactive),14%,14.4%,inactive,inactive,–,inactive,–,0.631 µM (active),–,–,–,–
Cc1noc(C)c1-c1ccc2ncnc(NCc3ccccc3)c2c1,> 11.4 µM (inactive),21.4% (inactive),3.16 µM (active),–,> 46 µM (inactive),–,-0.127% (inactive),-0.875%,-2.04%,inactive,inactive,–,inactive,–,7.94 µM (active),> 46 µM (inactive),inactive,3.16 µM (active),inactive
